The whole screen tested about 2,300 compounds, of which about 1,200 (52%) were called active. Inconclusive results (about 34%) are left out. Calls follow the shape of the dose curve; as a rule, active = well fitted inhibition curve with a large enough effect; inconclusive = small, poorly fitted or top-dose-only effect, or effect the other way; inactive = no such curve, though single readings can be large or run the other way. The set was probably picked from earlier hits. The list shows a part of the results.
Potency is read from the fitted curve at half-maximal effect.

The assay is described as follows: Confirmation screen for delayed death inhibitors of the malarial parasite plastid, 48 hour incubation. Also: nearly all actives have a fitted effect of over 65% in size. The conditions noted are these: P. falciparum-infected erythrocytes, luciferase growth; series mostly up to 28.7 µM. In short, it runs like this: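 Erythrocytes infected with luciferase-expressing P. falciparum (2% hematocrit, 0.1% parasitemia) incubated with compounds 48 hours at 37 C, 5% CO2, in RPMI/Albumax. Growth inhibition scored as reduced luminescence after detection reagent.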
Take `CCN1CCN(c2ccc(NC(=O)c3ccc([N+](=O)[O-])o3)cc2Cl)CC1`: the Potency was 7.94 µM (active).
Consider `Cc1ccn2c(NC3CCCC3)c(-c3ccccn3)nc2c1`, for which the Potency is 7.08 µM (active).
For the compound `Cc1c(OCC(=O)NCc2cccnc2)ccc2c3c(c(=O)oc12)CCCC3`, the Potency was 10 µM (active).
Regarding `CC[C@H]1OC(=O)[C@H](C)[C@@H](O[C@H]2C[C@@](C)(OC)[C@@H](O)[C@H](C)O2)C(C)[C@@H](O[C@@H]2O[C@H](C)C[C@H](N(C)C)[C@@H]2O)[C@](C)(OC)C[C@@H](C)C(=O)[C@H](C)[C@@H](O)[C@]1(C)O` (stereo partly specified), the Potency entry is “inactive”.
As for `Cc1cc(C)cc(-n2c3nc4ccccc4nc3c3c(=O)n(Cc4ccco4)cnc32)c1`, the Potency was 12.6 µM (active).
`CC(C)Cc1ccc(C(=O)Nc2ccc(Cc3ccncc3)cc2)o1`: the Potency was 12.6 µM (active).
On to `O=C(Nc1nc(-c2ccccn2)cs1)C1COc2ccccc2O1` (stereo unspecified), for which the Potency was 6.31 µM (active).
For the compound `COc1ccccc1CNC(=O)CN1C(=O)NC(c2ccccc2)(c2ccc(C)c(C)c2)C1=O` (stereo unspecified), the Potency is 12.6 µM (active).
The value for `CC1=NCCN1CCNC(=O)Nc1ccc(F)cc1` was “inactive”; that for `O=C(Nc1cc(Cl)ccc1N1CCCC1)C1=NN(c2ccccc2)C(=O)CC1` was 14.1 µM (active); that for `CCn1c(SCC(=O)Nc2ccc(C)cc2)nc2sc3c(c2c1=O)CCN(C)C3` was 1.41 µM (active).
Regarding `C[C@@H]1c2cccc(O)c2C(O)=C2C(=O)[C@@]3(O)C(O)=C(C(N)=O)C(=O)[C@@H](N(C)C)[C@@H]3[C@@H](O)[C@@H]21`, the Potency was 4.47 µM (active).
With `CC(C)N1CCC(N2CCN(Cc3ccc(-c4ccc(Cl)cc4)o3)CC2CCO)CC1` (stereo unspecified), the Potency is 6.31 µM (active).
As to `Cc1cccc(C)c1Nc1c(-c2ccc(N3CCOCC3)cc2)nc2ncccn12`, the Potency was 12.6 µM (active).
For `O=C(Nc1ccc2c(c1)CCCN2C(=O)c1ccco1)c1cc([N+](=O)[O-])ccc1Cl`, the Potency was 12.6 µM (active).
Regarding `CCOC(=O)CC(Nc1nc(N2CCOCC2)nc(N2CCOCC2)n1)c1ccccc1Cl` (stereo unspecified), the Potency is 6.31 µM (active).
As to `O=C(NCc1ccccc1)c1c[nH]c2ccccc2c1=O`, the Potency is 14.1 µM (active).
With `COc1ccc(NC2=C(NC(C)=O)C(=O)c3ccccc3C2=O)cc1`, the Potency is 7.08 µM (active).
Regarding `Cc1cc[n+]2cc(-c3cccc([N+](=O)[O-])c3)c(-c3cccc([N+](=O)[O-])c3)cc2c1`, the Potency is 0.631 µM (active).
Take `O=[N+]([O-])c1ccc(Sc2cccc3cccnc23)c([N+](=O)[O-])c1`: the Potency was 4.47 µM (active).
For `Clc1ccc(-c2c[n+](Cc3ccc(Br)cc3)c3n2CCCCC3)cc1`, the Potency was 0.199 µM (active).
`Cc1ccc(-c2cc(C(=O)N/N=C/c3ccoc3)c3ccccc3n2)cc1`: the Potency was 12.6 µM (active).
Consider `O=S(=O)(CC(CN1CCCCC1)N1CCCCC1)c1ccccc1` (stereo unspecified), for which the Potency is 11.2 µM (active).
Next, `O=C(CC(c1ccccc1)c1cc(Br)ccc1O)NCCN1CCOCC1` (stereo unspecified): 12.6 µM (active); `O=C(/C=C/c1cccnc1)c1ccc(O)cc1`: 15.8 µM (active).
Next, `O=C(CSc1ccc(-c2cccnc2)nn1)Nc1ccccc1C(F)(F)F`: “inactive”; `COc1ccc(-c2nnc3ccc(SCC(=O)Nc4nc5ccc(C)cc5s4)nn23)cc1OC`: 1.26 µM (active); `NNc1nc(-c2ccccc2Cl)c2cc(Br)ccc2n1`: 11.2 µM (active).
Turning to `Cc1ccc(-c2cc(=O)c3ccc(F)cc3[nH]2)cc1`, the Potency is 5.01 µM (active).
For the compound `N#C/C(=C\C=C\c1ccccc1[N+](=O)[O-])C(=O)NC1CCCCC1`, the Potency is 4.47 µM (active).
On to `COc1ccc(Cl)cc1NC(=O)C(C)NC(c1ccccc1)c1ccccc1` (stereo unspecified), for which the Potency was 8.91 µM (active).
With `CSc1ccccc1OCc1cc(C(=O)NCCCn2nc(C)cc2C)no1`, the Potency was 15.8 µM (active).
On to `COc1cccc(Nc2ccc(N3CCCCC3)cc2)c1OC`, for which the Potency was 6.31 µM (active).
On to `O=C(CSc1nc2nn(-c3ccccc3)c(=O)c-2c2n1CCCCC2)c1ccc(O)c(O)c1`, for which the Potency was 12.6 µM (active).
Next, `Cn1c(CCN2CCCC2)nc2cc(NS(=O)(=O)c3ccccc3)ccc21`: 3.55 µM (active); `O=C(N1CCOCC1)N1c2ccccc2Sc2ccccc21`: “inactive”; `C#Cc1ccc(CN2CCN(CCCc3ccccc3)C(CCO)C2)cc1` (stereo unspecified): 11.2 µM (active).
Regarding `CCc1cc(SC#N)ccc1N`, the Potency is 10 µM (active).
As for `Cc1c(-c2ccccc2)nc2ccccc2c1C(=O)Nc1ccncc1`, the Potency is 0.501 µM (active).
Next, `NC(=O)C1CCN(c2nc(C3CC3)nc3c2nnn3Cc2ccccc2Cl)CC1`: 4.47 µM (active); `CC[n+]1ccccc1/C=C/c1ccc(N(C)C)cc1`: 2.24 µM (active).
Turning to `CC(C)N(c1ccccc1)c1ccc(NC(=O)CCl)cc1`, the Potency was 11.2 µM (active).
On to `O=C(C[C@H]1C(=O)N(Cc2ccccc2)C[C@@H]1Cc1ccccc1)Nc1ccccc1`, for which the Potency was 11.2 µM (active).
As to `O=C1C2CCCN2C(c2ccccc2)N1c1nccs1` (stereo unspecified), the Potency entry is “inactive”.
For the compound `O=C(Oc1nsnc1N1CCCCC1)N1CCOCC1`, the Potency is 12.6 µM (active).
In the case of `O=C(O)c1cc(-c2ccc3ccccc3c2)nc2ccc(F)cc12`, the Potency result is “inactive”.
In the case of `Cc1ccsc1/C=N/NC(=O)c1nnn(-c2nonc2N)c1-c1ccc2c(c1)OCO2`, the Potency is 1.26 µM (active).
With `CC(=O)N1CCCN(C(=O)c2cc(COc3c(F)cccc3F)on2)CC1`, the Potency entry is “inactive”.
As for `Cc1ccc[n+](CC(=O)Nc2ccc(N(C)C)cc2)c1`, the Potency result was “inactive”.
For `O=C(C[C@@H]1C/C=C\CC[C@@H](Cc2ccc(F)cc2)C(=O)OC[C@@H]2CCCN2C1=O)NCCO`, the Potency was 12.6 µM (active).
In the case of `Clc1cccc(Cl)c1C[n+]1ccc2ccccc2c1`, the Potency was 2.82 µM (active).
`CC(=O)Nc1ccc(NC(=O)c2ccc(C3SCC(=O)N3CCc3ccccc3)cc2)cc1` (stereo unspecified): the Potency is 8.91 µM (active).
As to `CSc1nnc(C)c(=O)[nH]1`, the Potency entry is “inactive”.
On to `Cc1cccc(CN2C(=O)c3ccccc3S(=O)(=O)c3ccc(C(=O)NCCCN4CCCC4)cc32)c1`, for which the Potency was 3.98 µM (active).
As for `Cc1ccc(CN2CCC(CNS(=O)(=O)c3ccc(-c4ccc(=O)[nH]n4)s3)CC2)cc1`, the Potency is 5.01 µM (active).
`CCC/C(C#CCCN1C(=O)c2ccccc2C1=O)=C1/c2ccccc2C(=O)N1c1ccccc1`: the Potency is 7.94 µM (active).
The value for `CC(C)(C(=O)N[C@H](CO)c1ccccc1)C(=O)N[C@H](CO)c1ccccc1` was “inactive”; that for `COc1ccc(C(=O)N2CCN(S(=O)(=O)c3ccc(C)cc3C)CC2)cc1OC` was 12.6 µM (active); that for `COc1ccccc1-n1c(SCC(=O)Nc2cc(C)on2)nc2c([nH]c3ccccc32)c1=O` was 8.91 µM (active).
In the case of `O=C(c1ccccc1)N1CCCC(c2ccc(Cl)cc2)=N1`, the Potency was 15.8 µM (active).
The value for `Cc1[nH]c2ccccc2c1/C=N/NC(=O)CNC(=O)Cc1ccccc1` was “inactive”; that for `CCC(C(=O)O)C1OC(C(C)C(O)C(C)C(=O)C(CC)C2OC3(C=CC(O)C4(CCC(C)(C5CCC(O)(CC)C(C)O5)O4)O3)C(C)CC2C)C(C)CC1C` (stereo unspecified) was 0.251 µM (active); that for `NCCCNc1nc(N)c([N+](=O)[O-])c(NC2CCCCC2)n1` was 3.98 µM (active).
The value for `CCOC(=O)c1ccc2c(c1)n(CC)c(/C=C/N(C)c1ccccc1)[n+]2CC` was 0.447 µM (active); that for `Cc1cccc(C)c1N1CCN(C(=O)c2ccc3c(c2)OCO3)CC1` was 15.8 µM (active).
For `Cc1ccc(-n2ncc3c(SCc4ccccn4)ncnc32)c(C)c1`, the Potency was 12.6 µM (active).
In the case of `CC(=O)NC(C)c1nc2ccccc2n1CC(=O)N1C(C)CCCC1C` (stereo unspecified), the Potency entry was “inactive”.
For `CCN(CC)C(=O)C1CCCN(C(=O)c2cc(COc3ccc4ncccc4c3)on2)C1` (stereo unspecified), the Potency was 11.2 µM (active).
As for `COC(=O)c1cc(NC(=O)CN2CCc3cc4c(cc3C2)OCCCO4)cc(C(=O)OC)c1`, the Potency was 12.6 µM (active).
`Cc1onc(-c2c(Cl)cccc2Cl)c1C(=O)Nc1nc(C(C)(C)C)cs1`: the Potency was 11.2 µM (active).
In the case of `O=C(/C(=C/c1ccc(Cl)cc1)c1nc2ccccc2[nH]1)c1ccccc1`, the Potency is 1.41 µM (active).
Next, `COC(=O)c1ccc(Sc2nnnn2-c2ccccc2)c([N+](=O)[O-])c1`: 11.2 µM (active); `COc1ccc(-n2c(=O)/c(=C\c3cccs3)s/c2=C(/C#N)C(=O)N2CCN(C)CC2)cc1`: “inactive”; `Cc1ccc(Nc2nc(NCc3ccco3)c3ccccc3n2)cc1`: 2 µM (active).
As to `Cc1nn(C(C)C(=O)NCCC2=CCCCC2)c(=O)c2nn(-c3ccccc3)c(C)c12` (stereo unspecified), the Potency is 12.6 µM (active).
Regarding `CN(Cc1ccccc1Cl)C(=O)C1CCC(=O)N(CCc2cccc(F)c2)C1` (stereo unspecified), the Potency is 11.2 µM (active).
`COC1C(OC(=O)/C=C/C=C/C=C/C=C/C(=O)O)CCC2(CO2)C1C1(C)OC1CC=C(C)C` (stereo unspecified): the Potency is 0.0562 µM (active).
`O=C(NCc1ccc(F)cc1)C1CCN(S(=O)(=O)c2ccc(Br)s2)CC1`: the Potency is 12.6 µM (active).
The value for `O=C(NC1CCCC1)C1CC(=O)N(CCc2ccccc2)C1` (stereo unspecified) was “inactive”; that for `Cc1ccc(Cl)cc1N1CCN(c2cccc[n+]2C)CC1` was 3.16 µM (active).
As to `O=C(O)c1nn(CCOc2ccc(Cl)cc2Cl)c(=O)c2ccccc12`, the Potency entry is “inactive”.
For `CCOc1ccccc1C(=O)NCC(=O)NCCc1ccc(S(N)(=O)=O)cc1`, the Potency result is “inactive”.
In the case of `O=C(CCN1C(=O)S/C(=C\c2ccccc2)C1=O)NC1CCS(=O)(=O)C1` (stereo unspecified), the Potency entry was “inactive”.
Next, `CC1CCC(NC(=O)CN(C)S(=O)(=O)c2ccc3c(c2)c(=O)n(C)c(=O)n3C)CC1` (stereo unspecified): 10 µM (active); `Cc1onc(-c2c(F)cccc2Cl)c1-c1nnc(-c2ccc(C(F)(F)F)cc2)o1`: 5.62 µM (active); `O=C(O)CCc1ccc(-c2ccccc2)n1-c1ccc(C(=O)O)cc1`: “inactive”.
